Source: PubChem
An excerpt weighted towards active compounds, which were near 3.5% of everything screened.
Bead autofluor: compound fluorescence in toxin protease inhibitor counterscreen; compound autofluorescence counterscreen, microsphere flow cytometry; active compounds read high; fluorescence intensity (concentration not given with the values); hit rate 3.1% among 360,000; in the data active = fluorescence intensity above about 16000; inconclusive = no clear call, values can overlap the other calls
BoNT-F LC inh: BoNT F light chain protease inhibition | Multiplex microsphere protease cleavage assay, flow cytometry | inhibition, % at 10 µM | hit rate 0.22% among 360,000; in the data active = inhibition above about 35%, passing the limit was not always enough; inconclusive = no clear call, values can overlap the other calls; also: plate controls were buffer without enzyme for full effect and enzyme alone for no effect
Anthrax LF inh2: blocks Bacillus anthracis lethal factor protease | P15917 | multiplex microsphere protease cleavage assay, LF | inhibition, % at 10 µM | hit rate 0.12% among 360,000; also: plate controls were buffer without enzyme for full effect and enzyme alone for no effect
Target sequence (P15917 whole entry, looked up): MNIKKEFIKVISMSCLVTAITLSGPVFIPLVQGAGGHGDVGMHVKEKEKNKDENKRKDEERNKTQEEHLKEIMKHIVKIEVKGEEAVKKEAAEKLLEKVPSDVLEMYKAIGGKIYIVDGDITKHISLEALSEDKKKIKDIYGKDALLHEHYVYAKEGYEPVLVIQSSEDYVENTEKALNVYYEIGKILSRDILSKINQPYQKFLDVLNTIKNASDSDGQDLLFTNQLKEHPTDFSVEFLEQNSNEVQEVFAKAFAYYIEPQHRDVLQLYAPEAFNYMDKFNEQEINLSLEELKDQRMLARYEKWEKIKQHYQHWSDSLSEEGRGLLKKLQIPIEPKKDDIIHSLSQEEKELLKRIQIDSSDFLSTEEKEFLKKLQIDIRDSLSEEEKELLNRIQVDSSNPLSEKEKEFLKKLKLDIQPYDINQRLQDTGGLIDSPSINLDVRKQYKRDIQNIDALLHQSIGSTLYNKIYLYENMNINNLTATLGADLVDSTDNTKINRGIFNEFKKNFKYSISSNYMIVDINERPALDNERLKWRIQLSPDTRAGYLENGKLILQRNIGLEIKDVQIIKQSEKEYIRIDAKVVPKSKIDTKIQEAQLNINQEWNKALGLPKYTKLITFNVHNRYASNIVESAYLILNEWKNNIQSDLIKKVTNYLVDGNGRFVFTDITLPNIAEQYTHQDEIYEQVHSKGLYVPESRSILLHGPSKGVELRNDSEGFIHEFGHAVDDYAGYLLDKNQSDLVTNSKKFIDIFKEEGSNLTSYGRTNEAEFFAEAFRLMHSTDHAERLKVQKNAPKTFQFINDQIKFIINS
BoNT-A LC inh2: inhibitors of Botulinum neurotoxin A light chain protease; multiplex microsphere protease substrate cleavage, flow cytometry; inhibition, % at 10 µM; hit rate 0.17% among 360,000; also: plate controls were buffer without enzyme for full effect and enzyme alone for no effect
Active calls of the source: *; ? = inconclusive. Rule as the data show it, unless noted: active = inhibition above about 30%; inconclusive = no clear call, values can overlap the other calls; inactive = below that.

SMILES | Bead autofluor | BoNT-F LC inh | Anthrax LF inh2 | BoNT-A LC inh2
CC(C)C[C@@H]1COc2cc(N3CCC[C@H]3CO)ccc2S(=O)(=O)N1 | 5076 | 0.3 | -2.7 | 0.2
CC1=C2C3OC(=O)C(C)C3CCC2(C)C=CC1=NO (centres undefined) | 3521 | -7.1 | 1.6 | -0.1
Fc1ccc(CNc2ccc(CNc3ncn[nH]3)cc2)cc1 | 21380* | 4.0 | -4.0 | 6.4
CC1(C(=O)NS(=O)(=O)c2cccc(C#N)c2)CCN1C(=O)c1ccc(C2CCCCC2)cc1 (centres undefined) | 4502 | -14.9 | 1.0 | -3.1
COc1cc(NC(=O)c2ccco2)ccc1NC(=O)C(C)C | 21437* | -6.8 | -2.7 | ?
Cc1ccc(C(=O)Nc2cccc(C(=O)N3CCOCC3)c2)cc1Cl | 4921 | -6.2 | 2.5 | -0.3
O=C(CN1C(=O)c2ccccc2C1=O)NCc1ccncc1 | 20208* | 9.8 | -13.4 | 6.8
CC1CN(C(=O)CCC(=O)NCc2ccc(Cl)cc2)c2ccccc2O1 (centres undefined) | 4418 | 0.9 | 8.6 | 0.3
C=CCOc1ccccc1/C=N/O | 24314* | -4.9 | -1.6 | ?
CCOC(=O)C1CCCN(c2c(NCCCN(CC)c3ccccc3)c(=O)c2=O)C1 (centres undefined) | 24139* | -6.2 | 1.6 | -0.5
O=C1c2ccccc2C(=O)N1CCCCN(C(=O)c1ccco1)c1ccc(Cl)cc1 | 3220 | 0.8 | -4.4 | -0.1
O=C(CN1CCC(C(=O)c2ccc(F)cc2)CC1)Nc1ccccc1 | 19525* | -0.9 | 0.3 | 0.6
Cc1ccc(NC(=O)c2cccc(-n3cnnn3)c2)cc1Cl | 5706 | -1.3 | -2.6 | 1.1
O=C(COC(=O)c1c(F)cccc1F)NC(=O)NCc1ccccc1 | 3693 | -9.9 | -3.8 | -0.4
CCOc1ccc(C2CC=C(C(C)=O)CN2S(=O)(=O)c2ccc(C)cc2)cc1 (centres undefined) | 4329 | -1.6 | 5.3 | -0.2
CC(C)C[C@H]1COc2cc(N(C)CCO)ccc2S(=O)(=O)N1 | 5765 | 0.2 | -2.2 | 0.2
O=C1C(Cl)=C(NCC2CCCO2)C(=O)N1Cc1ccccc1 (centres undefined) | 20284* | -2.2 | -1.0 | ?
CN(CCO)c1cc(Sc2nc3ccccc3s2)c2nonc2c1[N+](=O)[O-] | 21417* | 3.0 | -0.8 | 2.1
CCOc1ccc(-c2nnc(NC(=O)C3CCCC3)o2)cc1 | 3849 | -25.3 | 4.3 | -4.6
CN1CCc2nc(SCC(=O)Nc3ccc(Cl)cc3)c(C#N)cc2C1 | 1979 | -37.9 | -4.2 | 2.6
CC(=O)n1nc(-c2ccccc2)nc1NCc1ccc(F)cc1 | 4540 | -3.4 | -6.9 | -1.2
O=C(Nc1ccccc1)OC1CCS(=O)(=O)C1 (centres undefined) | 9471 | -8.9 | -0.4 | -1.1
CCCCCCNC(=O)O[C@H]1Cn2c(=O)ccc(=O)n2[C@@H]2CN(S(=O)(=O)c3ccc(C)cc3)C[C@]12O | 3659 | -4.3 | -3.9 | 0.0
Cc1cccc(N(C)S(=O)(=O)c2ccc3[nH]c(=O)c(=O)[nH]c3c2)c1 | 16965* | -1.2 | 3.6 | ?
O=C(c1cccs1)n1nc(-c2ccccc2)nc1NCc1ccc(F)cc1 | 25264* | -5.9 | -2.8 | ?
SMILES | Bead autofluor | BoNT-F LC inh | Anthrax LF inh2 | BoNT-A LC inh2
O=C(Nc1ccon1)c1cc2c(s1)CCCCCC2 | 16721* | -3.9 | -0.8 | ?
Cc1cccc(C)c1NC(=O)NS(=O)(=O)c1ccccc1 | 3751 | 6.8 | -0.2 | 0.4
CC(=O)c1sc2nc(C)cc(C)c2c1N | 21807* | 0.6 | -3.2 | -0.5
COc1ccc(S(=O)(=O)N2CCC(C(=O)c3ccc4c(c3)OCCO4)CC2)cc1 | 9619 | 3.6 | -0.5 | 0.6
COc1cc(C(=O)N2CCCC(C)(C(=O)NS(=O)(=O)C3CC3)C2)cc(OC)c1OC (centres undefined) | 3823 | -1.2 | -6.6 | -0.2
CCCCNC(=O)Nc1ccccc1CC | 4189 | ? | 2.4 | 0.4
C=CCn1c(SCC(=O)NCc2ccccc2)nnc1C1CCCCC1 | 3173 | -2.4 | 0.1 | 0.7
COc1cccc(-c2nnc3sc(-c4ccccc4)nn23)c1 | 20646* | -1.7 | 1.3 | ?
CCOC(=O)N1CCN(C(=O)c2cc3sccc3n2C)CC1 | 19772* | 0.7 | -4.7 | 0.7
Cc1ccc(C)c(NC(=S)NNC(=O)c2csc(C(C)C)c2)c1 | 22879* | -2.6 | 0.8 | 0.9
CN(CC(=O)O)S(=O)(=O)c1ccc(F)cc1 | 10317 | -9.3 | 0.0 | 0.1
O=C(NCCc1ccccc1)c1cnc(Cl)c(Cl)c1 | 2953 | 5.0 | 35.3* | -0.2
CO/N=C/c1ccc(N2CCCC2)c([N+](=O)[O-])c1 | 4209 | -0.6 | -2.4 | -0.3
O=C(NC1CCCc2ccccc21)C1CCN(S(=O)(=O)N2CCCCCC2)CC1 (centres undefined) | 21253* | 5.5 | 3.4 | 3.2
O=C(NCc1cccnc1)C(C(=O)c1ccc(F)cc1)n1ccccc1=O (centres undefined) | 22039* | 0.7 | -0.4 | ?
O=C(CSCC(=O)N1CCCCC1)OCC(=O)c1c[nH]c2ccccc12 | 16086 | 18.3 | 47.3* | 33.2*
CN1C(=CC=C2C=C(I)C(=O)C(I)=C2)C(C)(C)c2ccccc21 | 3157 | 19.3 | 55.1* | 101.0*
O=C(Nc1ccccc1N1CCCCC1)c1cccs1 | 24609* | -5.1 | -2.6 | -2.6
CCOC(=O)Cn1c(=NC(=O)c2cc(-c3cccs3)nc3ccccc23)sc2cc(S(N)(=O)=O)ccc21 | 1977 | 9.3 | 2.4 | 7.9
CCN(C(=O)COC(=O)C1CCN(S(=O)(=O)c2ccc(C)c(C)c2)CC1)C1CCCCC1 | 4094 | -3.4 | -4.5 | -0.2
CNC(=O)CN(C)S(=O)(=O)c1ccc(F)cc1 | 23131* | 1.7 | -0.6 | ?
Cc1nc2ncnn2c(C)c1CCC(=O)NC(C)c1ccc2c(c1)OCCO2 (centres undefined) | 22862* | -0.7 | -0.7 | -1.0
C=CCn1c(SCc2cccc(OC)c2)nnc1-c1ccncc1 | 3306 | ? | 12.4 | -3.8
O=C(NCCCN1CCOCC1)c1ccc(CNS(=O)(=O)c2ccc(F)cc2)cc1 | 16290* | -0.5 | 1.7 | ?
CCCCNC(=O)c1ccc(N2CCOCC2)c(NS(=O)(=O)c2ccc(OC)cc2)c1 | 20173* | 8.3 | 1.7 | 9.3
SMILES | Bead autofluor | BoNT-F LC inh | Anthrax LF inh2 | BoNT-A LC inh2
Cc1cc2nc(-c3ccccc3)c(CC(C)(C)C)n2c(C)c1Br | 5623 | 2.1 | 2.9 | 0.2
COc1ccc(-c2nn3c(COc4ccccc4)nnc3s2)cc1OC | 17330* | -3.1 | -4.3 | -1.6
COc1ccc(C(=O)NCC(c2ccco2)N2CCOCC2)cc1 (centres undefined) | 4283 | -10.4 | -6.1 | -0.2
O=C(NCCCN1CCOCC1)c1cc(-c2ccc(F)cc2)on1 | 18525* | 9.3 | 1.8 | 6.4
Cc1cc(S(=O)(=O)NCc2ccccc2)ccc1OCC(=O)NCc1ccccn1 | 3620 | 9.4 | -11.0 | -2.6
O=C(COC(=O)CNC(=O)C1CCCCC1)Nc1ccc(Cl)cn1 | 21353* | -5.2 | -0.2 | -5.2
O=C(OCC(=O)N1CCN(C(=O)c2ccco2)CC1)c1cc(-c2cccc(Br)c2)nc2ccccc12 | 24517* | -6.1 | -3.2 | -1.1
c1ccc(-c2nc(NCC3CCCO3)c3oc4ccccc4c3n2)cc1 (centres undefined) | 23676* | -1.4 | -2.7 | ?
Cn1c(=O)c2c(ncn2Cc2ccc(Cl)c(Cl)c2)n(C)c1=O | 19612* | 1.2 | -8.2 | ?
Cc1nc2ccc(NS(=O)(=O)c3ccc(C)c(C)c3)cc2s1 | 3345 | -22.6 | -1.2 | -0.6
